From PubChem BioAssay (EPA / NIEHS)
Values joined by “and” are separate entries in the source; they are usually repeats but may differ in a detail not shown here. Equal values may be shown once. Inconclusive results are not listed. Active and inactive are the calls of the source. Rule for the calls, unless noted: active = hit-call score of the fitted dose curve at least 0.9, where 1 is the maximum; inactive = score below 0.9.

Assays:
[1] = read-out: Monokine induced gamma interferon (MIG), CXCL9 (gene 4283); assay: BSK_KF3CT_MIG: BioMAP Diversity Plus: KF3CT Assay for Monokine induced gamma interferon (MIG) Biomarker Activity (AID 2284248); conditions: primary human keratinocytes with fibroblasts
How it was run: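 MIG in dosed human skin co-cultures was measured by ELISA at 24 h, relative to DMSO.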

[2] = read-out: Plasminogen activator inhibitor-1 (PAI1), SERPINE1 (gene 5054); assay: BSK_KF3CT_PAI1: BioMAP Diversity Plus: KF3CT Assay for Plasminogen activator inhibitor-1 (PAI1) Biomarker Activity (AID 2284252); conditions: primary human keratinocytes with fibroblasts
How it was run: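 ELISA read-out of PAI-1 taken 24 h after chemical treatment of a human skin primary co-culture of keratinocytes and foreskin fibroblasts. Increases over DMSO-treated wells defined activity.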

[3] = read-out: Interleukin-8 (IL8), CXCL8 (gene 3576); assay: BSK_KF3CT_IL8: BioMAP Diversity Plus: KF3CT Assay for Interleukin-8 (IL8) Biomarker Activity (AID 2284254); conditions: primary human keratinocytes with fibroblasts
How it was run: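 Using parallel SRB-stained cultures to flag overt toxicity, the study quantified IL-8 by ELISA in human keratinocyte–foreskin fibroblast co-cultures 24 h after dosing, with DMSO as negative control and baseline.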

[4] = read-out: Interleukin-8 (IL8), CXCL8 (gene 3576); assay: BSK_BE3C_IL8: BioMAP Diversity Plus: BE3C Assay for Interleukin-8 (IL8) Biomarker Activity (AID 2284280); conditions: primary human bronchial epithelial cells
How it was run: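 IL-8 signal gain, normalised to DMSO vehicle, was scored after a 24 h chemical exposure of primary human bronchial epithelial cells, with detection by ELISA.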

[5] = read-out: Plasminogen activator inhibitor-1 (PAI1), SERPINE1 (gene 5054); assay: BSK_CASM3C_PAI1: BioMAP Diversity Plus: CASM3C Assay for Plasminogen activator inhibitor-1 (PAI1) Biomarker Activity (AID 2284284); conditions: primary human coronary artery smooth muscle cells;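 note: PAI-1 protein level measured by ELISA 24 h after dosing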
[6] = read-out: Intercellular Adhesion Molecule 1 (ICAM1), ICAM1 (gene 3383); assay: BSK_hDFCGF_ICAM1: BioMAP Diversity Plus: hDFCGF Assay for Intercellular Adhesion Molecule 1 (ICAM1) Biomarker Activity (AID 2284287); conditions: primary human foreskin fibroblasts
How it was run: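 Primary human foreskin fibroblasts (hDFCGF system) dosed with chemical; ICAM-1 quantified by ELISA at 24 h relative to DMSO. Parallel SRB total-protein staining to assess overt cytotoxicity.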

[7] = CCTE_Shafer_MEA_acute_spike_number: CCTE's Neural Acute Assay for Total Number of Spikes, Shafer Lab (AID 2284008);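 for AC50: curve fitted for decrease in spike count so AC50 reflects inhibitors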
How it was run: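 Using an adaptive detector set to 8x rms noise, spikes were counted in 40-min windows before and after compound addition (0.03-40 uM) to rat cortical networks at 37 C; the well-level change from baseline was analysed relative to DMSO.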

[8] = CCTE_Shafer_MEA_acute_firing_rate_mean: CCTE's Neural Acute Assay for Mean Firing Rate, Shafer Lab (AID 2284009);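 note: analyzed for loss of signal so actives lower firing rate relative to DMSO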
How it was run: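 Percent change in well-mean firing rate was derived from extracellular spikes detected at 8x rms noise (300-5000 Hz band-pass) before and after a 40-min compound exposure. Cultures were primary rat cortical neurons, tested at 0.03-40 uM.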

[9] = target: Hepatocyte nuclear factor 3-beta (Homo sapiens) (UniProt Q9Y261); assay: ATG_FoxA2_CIS: Attagene CIS-FACTORIAL HepG2 Assay for human Forkhead box A2 (FOXA2) (AID 2282942); conditions: HepG2 cis-reporter transcription factor activity, 24 h; actives raise or lower the signal
Sequence of Hepatocyte nuclear factor 3-beta (Homo sapiens) (Q9Y261 whole entry, looked up): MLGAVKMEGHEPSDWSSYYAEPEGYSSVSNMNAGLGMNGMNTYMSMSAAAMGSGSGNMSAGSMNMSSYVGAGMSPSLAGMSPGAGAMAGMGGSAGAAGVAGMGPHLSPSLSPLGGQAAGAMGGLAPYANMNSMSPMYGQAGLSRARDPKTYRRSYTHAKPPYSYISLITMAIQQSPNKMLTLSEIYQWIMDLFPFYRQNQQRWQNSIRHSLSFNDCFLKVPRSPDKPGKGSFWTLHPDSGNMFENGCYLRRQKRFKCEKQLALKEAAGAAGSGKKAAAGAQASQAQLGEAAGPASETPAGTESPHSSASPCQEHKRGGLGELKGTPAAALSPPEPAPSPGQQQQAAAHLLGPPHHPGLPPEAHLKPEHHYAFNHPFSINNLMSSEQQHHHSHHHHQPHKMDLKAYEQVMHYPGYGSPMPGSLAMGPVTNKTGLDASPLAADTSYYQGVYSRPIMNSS
How it was run: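 HepG2 cells transiently transfected with multiple cis-regulated reporter transcription units, dosed for 24 h. Reporter mRNA measured by RT-PCR, 6-FAM labelling, HpaI digestion and capillary electrophoresis; bidirectional fitting against DMSO baseline.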

[10] = ATG_GRE_CIS: Attagene CIS-FACTORIAL HepG2 Assay for human Glucocorticoid Response Elements (GRE) (AID 2282947); conditions: HepG2 GRE cis-reporter, Attagene multiplex mRNA; actives raise or lower the signal
How it was run: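 Transient MRTU transfection of human HepG2 liver cells; cis-regulated reporters report endogenous factors. 24 h dosing → RNA isolation → RT-PCR → 6-FAM primer extension → HpaI cut → CE fragment analysis. Bidirectional fit, DMSO negative control.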

[11] = ATG_M_19_TRANS: Attagene TRANS-FACTORIAL HepG2 Assay for M19 Transcription Factor (Internal Marker) (AID 2282974; active = hit-call score of the fitted dose curve at least 0.9, where 1 is the maximum); conditions: HepG2 Attagene TRANS-FACTORIAL M19 internal marker reporter
How it was run: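 HepG2 cells transiently transfected with multiple GAL4-UAS reporter transcription units were exposed to chemicals for 24 h. Reporter mRNA was read by RT-PCR, 6-FAM primer extension, HpaI digestion and capillary electrophoresis; gain of signal fitted relative to DMSO.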

[12] = target: Oxysterols receptor LXR-beta (Homo sapiens) (UniProt P55055); assay: ATG_LXRb_TRANS: Attagene TRANS-FACTORIAL HepG2 Assay for human Liver X Receptor beta (LXRb) (AID 2282981; active = hit-call score of the fitted dose curve at least 0.9, where 1 is the maximum); conditions: HepG2 Attagene TRANS GAL4-LXRb reporter, mRNA
Sequence of Oxysterols receptor LXR-beta (Homo sapiens) (P55055 whole entry, looked up, the tested form may be a part): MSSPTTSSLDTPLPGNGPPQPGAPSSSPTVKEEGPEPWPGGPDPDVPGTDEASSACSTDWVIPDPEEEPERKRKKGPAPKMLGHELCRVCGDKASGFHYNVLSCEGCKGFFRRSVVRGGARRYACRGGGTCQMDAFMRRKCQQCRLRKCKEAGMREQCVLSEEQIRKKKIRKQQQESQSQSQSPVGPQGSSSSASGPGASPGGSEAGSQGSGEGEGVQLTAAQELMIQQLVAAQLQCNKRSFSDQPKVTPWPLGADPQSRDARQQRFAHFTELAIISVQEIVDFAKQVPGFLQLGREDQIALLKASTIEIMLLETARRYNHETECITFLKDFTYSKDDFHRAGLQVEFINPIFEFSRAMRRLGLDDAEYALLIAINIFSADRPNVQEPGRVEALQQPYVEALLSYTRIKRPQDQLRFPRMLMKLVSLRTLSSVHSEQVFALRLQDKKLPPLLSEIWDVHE
How it was run: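 Transient transfection HepG2 (multiplexed RTUs, GAL4-UAS); NR-Gal4 chimera; 24 h exposure; RNA → RT-PCR → 6-FAM primer extension → HpaI → CE; increase vs DMSO.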

[13] = ATG_M_32_TRANS: Attagene TRANS-FACTORIAL HepG2 Assay for M32 Transcription Factor (Internal Marker) (AID 2282984; active = hit-call score of the fitted dose curve at least 0.9, where 1 is the maximum;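 note: transcript level of a background control reporter unit measured by RT-PCR and capillary electrophoresis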); conditions: HepG2 Attagene TRANS M32 internal marker reporter
How it was run: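 Measures reporter mRNA induction in human HepG2 liver cells after 24 h chemical treatment. Transcripts from transiently transfected GAL4-UAS reporter units are amplified, fluorescently labelled and sized by capillary electrophoresis; gain of signal relative to DMSO.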

[14] = target: Transcriptional activator Myb (Homo sapiens) (UniProt P10242); assay: ATG_Myb_CIS: Attagene CIS-FACTORIAL HepG2 Assay for human Myeloblastosis (Myb) Proto-Oncogene Transcription Factor (AID 2282986); conditions: HepG2 Attagene CIS-FACTORIAL Myb reporter transcription; actives raise or lower the signal
Sequence of Transcriptional activator Myb (Homo sapiens) (P10242 whole entry, looked up): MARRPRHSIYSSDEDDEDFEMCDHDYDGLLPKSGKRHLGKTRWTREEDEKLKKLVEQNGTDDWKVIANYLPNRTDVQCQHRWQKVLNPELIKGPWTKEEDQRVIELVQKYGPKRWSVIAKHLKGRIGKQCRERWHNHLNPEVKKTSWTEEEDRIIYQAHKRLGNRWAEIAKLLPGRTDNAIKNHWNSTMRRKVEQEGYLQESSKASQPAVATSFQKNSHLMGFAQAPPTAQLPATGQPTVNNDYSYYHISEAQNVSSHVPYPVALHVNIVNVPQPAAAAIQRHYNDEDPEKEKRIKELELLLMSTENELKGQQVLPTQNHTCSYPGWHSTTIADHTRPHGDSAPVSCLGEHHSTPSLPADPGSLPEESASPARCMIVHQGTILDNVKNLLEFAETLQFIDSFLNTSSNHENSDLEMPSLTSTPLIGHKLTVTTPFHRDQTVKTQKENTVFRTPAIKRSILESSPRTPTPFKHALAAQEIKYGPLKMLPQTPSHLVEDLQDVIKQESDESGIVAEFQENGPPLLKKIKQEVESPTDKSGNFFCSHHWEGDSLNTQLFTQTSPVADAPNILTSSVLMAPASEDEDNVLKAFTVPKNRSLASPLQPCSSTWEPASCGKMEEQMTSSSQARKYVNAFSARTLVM
How it was run: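 HepG2 cells were transiently transfected with cis-regulated multiple reporter transcription units reflecting endogenous Myb activity, then exposed to compound for 24 hours. Reporter mRNA was measured by RT-PCR with capillary electrophoresis; bidirectional fitting versus DMSO baseline.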

[15] = ATG_NF_kB_CIS: Attagene CIS-FACTORIAL HepG2 Assay for human Nuclear Factor Kappa B (NF-kB) (AID 2282991); conditions: HepG2 Attagene cis-factorial NF-kB reporter mRNA; actives raise or lower the signal
How it was run: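 HepG2 cells transiently transfected with multiplexed cis-element reporter units measuring endogenous transcription factor activity; reporter mRNA read 24 h after dosing by RT-PCR, fluorescent labelling, HpaI digestion and capillary electrophoresis. Bidirectional fit against DMSO baseline.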

[16] = ACEA_ER_AUC_viability: ACEA Biosciences xCELLigence Real-Time Cell Analysis on Estrogen Receptor Agonism for Viability (AID 2283782; active = hit-call score of the fitted dose curve at least 0.9, where 1 is the maximum;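 note: continuous compound exposure with impedance area under curve over 80 h; hit means loss of impedance signal meaning reduced cell growth or viability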)
How it was run: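 T-47D; phenol red-free RPMI1640 + 10% CS-FBS; 8 conc., 1:4 serial, max 100 uM final, ≤0.5% DMSO; n = 2; continuous exposure; impedance monitored to 80 h post-dose; AUC vs DMSO.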

[17] = target: mouse Estrogen Receptor alpha (Era), Esr1 (gene 13982) (UniProt P19785); assay: NVS_NR_mERa: NovaScreen (NVS) Nuclear Receptor Binding Assay for mouse Estrogen Receptor alpha (Era) (AID 2283378; active = hit-call score of the fitted dose curve at least 0.9, where 1 is the maximum;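 note: hit means loss of bound radioligand signal relative to DMSO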)
Sequence of mouse Estrogen Receptor alpha (Era), Esr1 (gene 13982) (P19785 whole entry, looked up): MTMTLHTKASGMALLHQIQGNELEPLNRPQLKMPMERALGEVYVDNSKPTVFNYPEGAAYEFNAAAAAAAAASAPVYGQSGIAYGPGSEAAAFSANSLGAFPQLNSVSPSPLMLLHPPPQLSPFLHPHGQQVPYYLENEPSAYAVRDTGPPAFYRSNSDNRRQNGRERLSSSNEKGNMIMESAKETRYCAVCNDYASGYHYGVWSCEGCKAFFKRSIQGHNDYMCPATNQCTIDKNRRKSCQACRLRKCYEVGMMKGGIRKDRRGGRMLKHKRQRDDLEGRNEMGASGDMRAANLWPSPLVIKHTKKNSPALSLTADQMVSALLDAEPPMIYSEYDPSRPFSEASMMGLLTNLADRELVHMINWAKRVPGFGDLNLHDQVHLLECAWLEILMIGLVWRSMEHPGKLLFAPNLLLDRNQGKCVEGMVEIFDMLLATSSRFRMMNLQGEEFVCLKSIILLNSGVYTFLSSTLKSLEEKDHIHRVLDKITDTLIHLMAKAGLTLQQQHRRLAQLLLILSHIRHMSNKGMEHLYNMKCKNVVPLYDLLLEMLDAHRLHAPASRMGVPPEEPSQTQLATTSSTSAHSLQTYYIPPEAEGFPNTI
How it was run: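 Measurements come from scintillation counting after filtration, taken 18 hours after chemicals were added to a cell-free mouse Era preparation with radioligand. Screening was duplicate at 25 uM, with concurrent positive and negative controls and confirmatory concentration series for actives.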

[18] = target: Transcription factor E2F1 (Homo sapiens) (UniProt Q01094); assay: ATG_E2F_CIS: Attagene CIS-FACTORIAL HepG2 Assay for human E2F Transcription Factor 1 (AID 2282935); conditions: HepG2 Attagene cis-reporter, E2F reporter RNA transcripts; actives raise or lower the signal
Sequence of Transcription factor E2F1 (Homo sapiens) (Q01094 whole entry, looked up): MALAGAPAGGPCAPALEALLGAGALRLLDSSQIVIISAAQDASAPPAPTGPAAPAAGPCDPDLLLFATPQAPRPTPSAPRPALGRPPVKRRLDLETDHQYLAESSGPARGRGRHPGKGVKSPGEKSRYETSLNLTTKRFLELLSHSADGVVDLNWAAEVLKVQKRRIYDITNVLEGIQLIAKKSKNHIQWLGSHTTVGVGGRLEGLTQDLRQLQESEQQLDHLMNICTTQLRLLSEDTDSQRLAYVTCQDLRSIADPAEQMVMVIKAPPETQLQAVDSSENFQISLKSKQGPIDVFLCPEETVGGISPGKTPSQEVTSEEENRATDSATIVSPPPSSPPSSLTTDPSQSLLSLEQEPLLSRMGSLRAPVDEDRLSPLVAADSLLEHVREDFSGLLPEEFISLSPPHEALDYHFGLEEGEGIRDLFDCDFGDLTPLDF
How it was run: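 Cis-element reporter mRNA induction in transiently transfected HepG2, 24 h exposure. Activity fitted in both directions relative to DMSO negative control.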

[19] = target: Myc proto-oncogene protein (Homo sapiens) (UniProt P01106); assay: ATG_Myc_CIS: Attagene CIS-FACTORIAL HepG2 Assay for human Myelocytomatosis (Myc) Proto-Oncogene Transcription Factor (AID 2282990); conditions: HepG2, Attagene cis-reporter transcription factor activity; actives raise or lower the signal
Sequence of Myc proto-oncogene protein (Homo sapiens) (P01106 whole entry, looked up, the tested form may be a part): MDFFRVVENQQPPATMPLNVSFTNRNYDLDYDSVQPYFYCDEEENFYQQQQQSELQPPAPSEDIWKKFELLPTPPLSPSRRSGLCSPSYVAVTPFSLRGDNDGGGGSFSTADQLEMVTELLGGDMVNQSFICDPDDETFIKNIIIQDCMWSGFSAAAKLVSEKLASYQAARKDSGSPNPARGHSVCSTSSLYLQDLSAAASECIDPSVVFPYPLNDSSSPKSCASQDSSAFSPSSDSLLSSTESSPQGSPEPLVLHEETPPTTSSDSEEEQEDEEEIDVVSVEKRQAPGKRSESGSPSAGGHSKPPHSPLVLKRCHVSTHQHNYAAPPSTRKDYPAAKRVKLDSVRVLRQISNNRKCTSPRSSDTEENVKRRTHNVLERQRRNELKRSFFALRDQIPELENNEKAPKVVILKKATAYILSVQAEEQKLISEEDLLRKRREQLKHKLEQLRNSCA
How it was run: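 After 24 h chemical treatment of HepG2 cells carrying multiplexed cis-regulated reporter constructs, reporter transcripts quantified by RT-PCR and capillary electrophoresis of fluorescent fragments. Gain or loss fitted against DMSO baseline.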

[20] = CCTE_Harrill_HTTr_CellCount_MCF7: CCTE's Cell Proliferation Assessment for the High-Throughput Transcriptomics (HTTr) Platform, Harrill Lab (AID 2284012; active = hit-call score of the fitted dose curve at least 0.9, where 1 is the maximum;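 note: count of Hoechst-stained nuclei per well by high-content imaging in MCF-7 cells; intended direction is loss of nuclei count meaning fewer cells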)
How it was run: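 Chemicals in eight-point dilution series are added to MCF-7 cells for six hours, nuclei are stained with Hoechst and imaged, and per-well nuclei counts are fitted in both directions relative to DMSO controls.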

## OC(C(F)(F)F)(C(F)(F)F)C(O)(C(F)(F)F)C(F)(F)F
[1]
  AC50: 45.2 µM (active) and 54.8 µM (active)
[2]
  AC50: 36.1 µM (active) and 25.2 µM (active)
[3]
  outcome: inactive
[4]
  AC50: 12.3 µM (active) and 11.5 µM (active)
[5]
  outcome: inactive
[6]
  outcome: inactive

## C1CN(CCOCCN2CCOCC2)CCO1
[7]
  outcome: inactive
[8]
  outcome: inactive
[1]
  outcome: inactive
[2]
  outcome: inactive
[3]
  outcome: inactive
[4]
  outcome: inactive
[5]
  outcome: inactive
[6]
  outcome: inactive

## CCCCCCOC(=O)CCCCCCCC(=O)OCCCCCC
[9]
  outcome: inactive
[10]
  outcome: inactive
[11]
  outcome: inactive
[12]
  outcome: inactive
[13]
  outcome: inactive
[14]
  outcome: inactive
[15]
  outcome: inactive
[16]
  AC50: 50000 nM (active)

## CC(=O)CC(=O)OC(C)(C)C
[17]
  outcome: inactive

## CCC[Si](OC(C)=O)(OC(C)=O)OC(C)=O
[7]
  AC50: 72.1 nM (active)
[8]
  AC50: 72.1 nM (active)
[1]
  outcome: inactive
[2]
  outcome: inactive
[3]
  outcome: inactive
[4]
  outcome: inactive
[5]
  outcome: inactive
[6]
  outcome: inactive

## C[Si](C)(C)O[Si](C)(C)O[Si](C)(C)C
[18]
  outcome: inactive
[11]
  outcome: inactive
[14]
  outcome: inactive
[15]
  outcome: inactive

## Nc1nc(N)c2nc(-c3ccccc3)c(N)nc2n1
[17]
  outcome: inactive

## CCCC[N+]1(C)CCCC1
[18]
  outcome: inactive
[9]
  outcome: inactive
[12]
  outcome: inactive
[14]
  outcome: inactive
[19]
  outcome: inactive

## CC/C=C\CCO
[18]
  outcome: inactive
[9]
  outcome: inactive
[10]
  outcome: inactive
[11]
  outcome: inactive
[12]
  outcome: inactive
[13]
  outcome: inactive
[19]
  outcome: inactive
[20]
  outcome: inactive

## Cc1c(C(N)=O)cc([N+](=O)[O-])cc1[N+](=O)[O-]
[7]
  AC50: 3 nM (active)
[8]
  AC50: 3.2 nM (active)
[1]
  outcome: inactive
[2]
  outcome: inactive
[3]
  outcome: inactive
[4]
  outcome: inactive
[5]
  outcome: inactive
[6]
  outcome: inactive

## COc1cc(CNC(=O)CCCC/C=C/C(C)C)ccc1O
[7]
  outcome: inactive
[8]
  outcome: inactive
[1]
  outcome: inactive
[2]
  outcome: inactive
[3]
  outcome: inactive
[4]
  outcome: inactive
[5]
  outcome: inactive
[6]
  outcome: inactive

## F[B-](F)(F)F
[9]
  outcome: inactive
[11]
  outcome: inactive
[13]
  outcome: inactive
[19]
  outcome: inactive
[16]
  outcome: inactive

## CN(C)N=Nc1ccccc1
[9]
  outcome: inactive
[11]
  outcome: inactive
[12]
  outcome: inactive
[13]
  outcome: inactive
[19]
  outcome: inactive
[15]
  outcome: inactive

## CCCc1c(OCCCCc2nn[nH]n2)ccc(C(C)=O)c1O
[18]
  outcome: inactive
[9]
  outcome: inactive
[10]
  outcome: inactive
[12]
  outcome: inactive
[13]
  outcome: inactive
[14]
  outcome: inactive
[19]
  outcome: inactive
[15]
  outcome: inactive
[20]
  outcome: inactive

## CC(C)(C)C(=O)C(=O)O
[17]
  outcome: inactive
[16]
  outcome: inactive

## CC(=O)O[C@]1(C(C)=O)CC[C@H]2[C@@H]3C=C(C)C4=CC(=O)CC[C@]4(C)[C@H]3CC[C@@]21C
[20]
  outcome: inactive

## CNCCC(Oc1ccc(C(F)(F)F)cc1)c1ccccc1 (stereo unspecified)
[7]
  AC50: 877 nM (active)
[8]
  AC50: 877 nM (active)
[20]
  outcome: inactive

## COc1ccc(COC=O)cc1
[17]
  outcome: inactive
[16]
  outcome: inactive

## CNC(=O)Nc1ccc(Cl)c(Cl)c1
[17]
  outcome: inactive

## Cc1cccc(NC(=S)N(C)C)c1
[17]
  outcome: inactive

## Cc1oc(C)c(C(=O)Nc2ccccc2)c1C
[17]
  outcome: inactive

## CC(C)CC(=O)C1C(=O)c2ccccc2C1=O
[17]
  outcome: inactive

## CCCCCCCCOCCCN
[17]
  outcome: inactive

## Oc1ccc2c(c1)Cc1ccccc1-2
[20]
  outcome: inactive

## COC(=O)CCCC(=O)O
[17]
  outcome: inactive

## CC(COc1ccccc1)N(CCCl)Cc1ccccc1 (stereo unspecified)
[16]
  AC50: 88700 nM (active)
